Common to all, as to assay: MAPPIT interaction score (arbitrary units); higher = stronger binary interaction signal, active = hit call of the paper
Assay [1] has as its target CG4617. The following applies: MAPPIT configuration: N-N; pair source set: Curagen_high_conf.
Assay [2] has as its target CG4511. The following applies: MAPPIT configuration: N-C; pair source set: screen_3.
Assay [3] addresses CG42659. The following applies: MAPPIT configuration: N-C; pair source set: screen_4.
In assay [4] the target is Traf-like. The following applies: MAPPIT configuration: N-N; pair source set: Lit-BS-16.
The target in assay [5] is CG46280. The following applies: MAPPIT configuration: N-C; pair source set: screen_4.
Assay [6] deals with CG4360. The following applies: MAPPIT configuration: N-N; pair source set: Curagen_low_conf.
The target in assay [7] is CG4325. The following applies: MAPPIT configuration: N-N; pair source set: DPIM.
For assay [8], the target named is CG3651. The following applies: MAPPIT configuration: N-N; pair source set: RRS.
Assay [9] has as its target CG42512. The following applies: MAPPIT configuration: N-C; pair source set: RRS.
The target of assay [10] is Orco. The following applies: MAPPIT configuration: N-C; pair source set: Lit-BM-16.
The target of assay [11] is CG42245. The following applies: MAPPIT configuration: N-N; pair source set: RRS.
For assay [12], the target named is CG42831. The following applies: pair source set: RRS.
Assay [13] concerns the target CG3792. The following applies: MAPPIT configuration: N-C; pair source set: screen_4.
Assay [14] addresses Dpm3. The following applies: MAPPIT configuration: N-C; pair source set: screen_3.
Assay [15] has as its target CG44837. The following applies: MAPPIT configuration: N-N; pair source set: Curagen_low_conf.
Assay [16] has as its target CG43325. The following applies: MAPPIT configuration: N-C; pair source set: screen_4.
Assay [17] concerns the target caup. The following applies: MAPPIT configuration: N-N; pair source set: screen_1.
In assay [18] the target is CG4707. The following applies: MAPPIT configuration: N-N; pair source set: Curagen_high_conf.

Unmarked numbers belong to inactive results.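 Rule for the calls: active = MAPPIT score above the 99th percentile of random reference set scores in the same batch; inactive = at or below it.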
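Note: HEK293T cells with Epo stimulation, STAT-responsive firefly luciferase reporter, fold induction versus unstimulated cells divided by the larger fold induction of two negative controls lacking either bait or prey.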

B1: TfIIA-L (protein)
chain: MALCQTSVLKVYHAVIEDVITNVRDAFLDEGVDEQVLQEMKQVWRNKLLASKAVELSPDSGDGSHPPPIVANNPKSHKAANAKAKKAAAATAVTSHQHIGGNSSMSSLVGLKSSAGMAAGSGIRNGLVPIKQEVNSQNPPPLHPTSAASMMQKQQQAASSGQGSIPIVATLDPNRIMPVNITLPSPAGSASSESRVLTIQVPASALQENQLTQILTAHLISSIMSLPTTLASSVLQQHVNAALSSANHQKTLAAAKQLDGALDSSDEDESEESDDNIDNDDDDDLDKDDDEDAEHEDAAEEEPLNSEDDVTDEDSAEMFDTDNVIVCQYDKITRSRNKWKFYLKDGIMNMRGKDYVFQKSNGDAEW
Consider B1, for which the MAPPIT interaction score in assay [1] is -0.0193.

B2: Pka-R1 (protein)
chain: MSYMMAKTLEEQSLRECEHYIQTHGIQRVLKDCIVQLCVCRPENPVQFLRQYFQKLEREQVKLDASRQVISPDDCEDLSPMPQTAAPPVRRRGGISAEPVTEEDATNYVKKVVPKDYKTMNALSKAIAKNVLFAHLDESERSDIFDAMFPVNHIAGENIIQQGDEGDNFYVIDVGEVDVFVNSELVTTISEGGSFGELALIYGTPRAATVRAKTDVKLWGIDRDSYRRILMGSTIRKRKMYEEFLSRVSILESLDKWERLTVADSLETCSFDDGETIVKQGAAGDDFYIILEGCAVVLQQRSEGEDPAEVGRLGSSDYFGEIALLLDRPRAATVVARGPLKCVKLDRARFERVLGPCADILKRNITQYNSFVSLSV
On to B2, for which, in assay [2], the MAPPIT interaction score is 5.21 (active).

B3: esg (protein)
chain: MHTVEDMLVEKNYSKCPLKKRPVNYQFEAPQNHSNTPNEPQDLCVKKMEILEENPSEELINVSDCCEDEGVDVDHTDDEHIEEEDEDVDVDVDSDPNQTQAAALAAAAAVAAAAAASVVVPTPTYPKYPWNNFHMSPYTAEFYRTINQQGHQILPLRGDLIAPSSPSDSLGSLSPPPHHYLHGRASSVSPPMRSEIIHRPIGVRQHRFLPYPQMPGYPSLGGYTHTHHHHAPISPAYSENSYYSMRSMTPESSCSSSLPEDLSLKHKNLNLNLNTSQPGEQAAAKTGDMSPETMPNASAKKDKNQPPRYQCPDCQKSYSTFSGLTKHQQFHCPAAEGNQVKKSFSCKDCDKTYVSLGALKMHIRTHTLPCKCNLCGKAFSRPWLLQGHIRTHTGEKPFSCQHCHRAFADRSNLRAHLQTHSDIKKYSCTSCSKTFSRMSLLTKHSEGGCPGGSAGSSSSSELNYAGYAEP
B3: the results for the MAPPIT interaction score in assay [3] and in [4] were 0.721 and 0.713, respectively.

B4: Tm2 (protein)
chain: MDAIKKKMQAMKLEKDNAIDKADTCENQAKDANSRADKLNEEVRDLEKKFVQVEIDLVTAKEQLEKANTELEEKEKLLTATESEVATQNRKVQQIEEDLEKSEERSTTAQQKLLEATQSADENNRMCKVLENRSQQDEERMDQLTNQLKEARMLAEDADTKSDEVSRKLAFVEDELEVAEDRVRSGESKIMELEEELKVVGNSLKSLEVSEEKANQRVEEFKREMKTLSIKLKEAEQRAEHAEKQVKRLQKEVDRLEDRLFNEKEKYKAICDDLDQTFAELTGY
For the molecule B4, the MAPPIT interaction score in assay [5] is 1.5.

B5: Paris (protein)
chain: MAEICRVCMDISGKLVNIFDARRRTRVSIAEMIAQCTGFEVKRGDLFSEMICPQCYEDVKSAYGIRQTCEESHQFYCRVRDEGIEDALCALLEEEDWEISEDEDARIDSASAADDDGKSDSKKVAFECRECHKKYQRKGTFLRHMRTHMDGQSFPCPYCKRNFRLRVTLKAHMKTHNAAKPYECSHCAKTFAQQSTLQSHERTHTGERPFKCSQCSKTFIKSSDLRRHIRTHGSERPFKCSKCTKTFTRKFHLDNHFRSHTGERPFKCSHCPKAFAMKQHLKQHSRLHLPDRPFRCSHCPKTFRLSSTLKEHKLVHNAERTFKCPHCASFYKQRKTLARHILEIHK
For the molecule B5, the MAPPIT interaction score in [6] is 0.0302.

B6: mfrn (protein)
chain: MNIDDYESLPTTSVGVNMTAGAIAGVLEHVVMYPLDSVKTRMQSLSPPTKNMNIVSTLRTMITREGLLRPIRGASAVVLGAGPAHSLYFAAYEMTKELTAKFTSVRNLNYVISGAVATLIHDAISSPTDVIKQRMQMYNSPYTSVVSCVRDIYKREGFKAFYRAYGTQLVMNLPYQTIHFTTYEFFQNKMNLERKYNPPVHMAAGAAAGACAAAVTTPLDVIKTLLNTQETGLTRGMIEASRKIYHMAGPLGFFRGTTARVLYSMPATAICWSTYEFFKFYLCGLDADQYKSSITGSSEPRKADYVLPRTTDEEQIDQEREAAKEKDTTATLHSAPTSVNASGAIKTVCELSTRPAGPTINLHTRHTDVKSPYERGFST
With B6, in assay [7], the MAPPIT interaction score is -0.276.

B7: mex1 (protein)
chain: MCNALCECLKCPGKVVCCCCSCACKMLLSIVFSALLMVVVIGLIVYFTVFYHKDKNTDEVQKQVAQLTPIVKRSIRDYFNKEY
For B7, the MAPPIT interaction score in [8] was 0.00975.

B8: Orco (protein)
chain: MTTSMQPSKYTGLVADLMPNIRAMKYSGLFMHNFTGGSAFMKKVYSSVHLVFLLMQFTFILVNMALNAEEVNELSGNTITTLFFTHCITKFIYLAVNQKNFYRTLNIWNQVNTHPLFAESDARYHSIALAKMRKLFFLVMLTTVASATAWTTITFFGDSVKMVVDHETNSSIPVEIPRLPIKSFYPWNASHGMFYMISFAFQIYYVLFSMIHSNLCDVMFCSWLIFACEQLQHLKGIMKPLMELSASLDTYRPNSAALFRSLSANSKSELIHNEEKDPGTDMDMSGIYSSKADWGAQFRAPSTLQSFGGNGGGGNGLVNGANPNGLTKKQEMMVRSAIKYWVERHKHVVRLVAAIGDTYGAALLLHMLTSTIKLTLLAYQATKINGVNVYAFTVVGYLGYALAQVFHFCIFGNRLIEESSSVMEAAYSCHWYDGSEEAKTFVQIVCQQCQKAMSISGAKFFTVSLDLFASVLGAVVTYFMVLVQLK
With B8, the MAPPIT interaction score in assay [9] is 0.963; in assay [10], -0.077.

B9: Dhfr (protein)
chain: MLRFNLIVAVCENFGIGIRGDLPWRIKSELKYFSRTTKRTSDPTKQNAVVMGRKTYFGVPESKRPLPDRLNIVLSTTLQESDLPKGVLLCPNLETAMKILEEQNEVENIWIVGGSGVYEEAMASPRCHRLYITKIMQKFDCDTFFPAIPDSFREVAPDSDMPLGVQEENGIKFEYKILEKHS
With B9, the MAPPIT interaction score in assay [11] was 0.497.

B10: dan (protein)
chain: MNIRMGTKGKRPLRSLTPRDKIHAIQRIHDGESKASVARDIGVPESTLRGWCKNEDKLRFMSRQSATDNLCADALGDKMDGGGGGGGGAGGGGLLGPPEKRQRLDGALPLNFSNKLKFDELAFKRSPLNGLDYSTNKNLADLGYNGLPVDYAAFNGGVKAKVFGADINRPAADPSLNAISPLSSLTHLSGLTGISQSPLAISFNELTTNLNLLAQLNPGLAAMSGLNSFPAGAGNLRTPKPSGQTPLQVQSPRSDSGDRSAQGLSVKNWAKQKPGEGQGSLNLSIKNEGKGGDIKSPSPSIAPSQMGGPMTLSNLAEDPLLYWLKSQQTMLGLNPLYPPTIPMGVTSPPIRSSTPQHMSQLAQTPPIPSAPLTPSSTPSGSLDEKNAAWYNWCKAFGASLHTLNPNAATLAALQANQLQQQVATTAAEGGSMGDPSNILYSHLTKETETPSVRSLSSNEQNPEADEATETDLDGEVEPEASGKPEDLSAAGKVMTPSQSPIAHSSGSRSPEPKAKTKTPETTNSTSECKKILDNMLFKMGGMEATGPLMPEQGSSESEGSFQDTSNPHTNNNDVSASNNNNNNNSNKTDEEEKAKYLDCTADEDIEAIRHGEKFLQWLENCSNPRVTAVQLMQLRFLIAAIKSGNETPMIEKSALPEDSEEHAAEEEGSGRGKSRRRK
As to B10, the MAPPIT interaction score in [12] (MAPPIT configuration: N-C) is 0.788; in [12] (MAPPIT configuration: N-N), 0.273.

B11: Syngr (protein)
chain: MDMLNQILSINNGGAYGGGKAGGAFDPLTFAMKPQVVIRALCWLFSVVVFGCISSEGWTEKDGKEYCLYNGDGMACKYGNMVGVFGFLASMGFMGGEFLFERMSSVKSRKRYVMADMGFSALWTFMYFVAFLYLWSQWSSSAPPPLGIGAGSMKTAIWFCLFSIVSWALCALMAYKRFLIGAGDEFTSAFETDPANVVHQQAYGYSMDNDNDQYSASPFGQPQQGGMEQQQSGMEYQQPTY
Regarding B11, the MAPPIT interaction score is -0.645 in assay [13] and -1.36 in [14].

B12: RhoGAP92B (protein)
chain: MKRQFAKIKIAAENLSRSSKSDSKDSELEAIERQVDRYRDTIEKIVRKLPALSGGGGSGSGSSEEQDKRTKKNSHYKIAQALDESAKELPKDMPLQKVLANCGELEKTMAECIIESELETEAKVVRRLKNILDKEIQEISTLKRNVSRTLQEYTSLKRSHEAAIRLEEPAAKVNHIKSQQEECELKLEKERDAWAAQMLELIAKEDEIVSCIRDYVLNQRNYHERALQHVNASLARIQDTIQGTEKSRFGTSLKEHLTSTNREISYIVELCCCCLLEHGLEEEGLLRVGCASTKLRRMKHALEAQHVKTPLPLDYQDPHVIGSILKLYLRELPEPLLTYNLYKDFIRIAERHSEAERKTEIKAILTKLPKENYANLRYLTRFLSIVQQRSALNKMSSQNLAIVMSPNMLWPRIDKSSNAPADYIGQVNSSSAANIIVELLISQWDYFFIGEVEFYLTLQKQKLFVEGKSKSNSSNENLDRNDSEVMESPRYGTLRRQKANAPSPPTTNGNGIIMTTSQTSHRPHAKELFPQQTPEKQEKPAKPPLPNLPQFQSPAASQPTQTQLEPLPPPPVTPAKPVPMTRTQFFGLDNLPSPTADRKSTDSIGSFKLKPDVPQKPLLPKRPTVLGVGVPKADGKSDDEGGTTPTQATIDNGNGSVRFKTEHFLDKLRQENGETNGTREVSSTTKENNHNHDPPATAADQNQQQAQPQVTTPISPNSFQTPKRPTVPAPPPPTNWKSSD
In the case of B12, the MAPPIT interaction score in [15] is -0.0901.

B13: Mst84Db (protein)
chain: MCCGPLGFCGPCSPCGGPCGPCGPCGPCGSCCSPCGSCCAPCGPCGPCGPCCGGCGPCGPCGPCCGPCRPYCGC
As to B13, the MAPPIT interaction score in [16] is 1.12; in assay [17], 0.0255.

B14: Prosalpha7 (protein)
chain: MSTIGTGYDLSASQFSPDGRVFQIDYASKAVEKSGTVIGIRGKDAVVLAVEKIITSKLYEPDAGGRIFTIEKNIGMAVAGLVADGNFVADIARQEAANYRQQFEQAIPLKHLCHRVAGYVHAYTLYSAVRPFGLSIILASWDEVEGPQLYKIEPSGSSFGYFACASGKAKQLAKTEMEKLKMDMRTDELVESAGEIIYKVHDELKDKDFRFEMGLVGRVTGGLHLINPSELTEKARKAGDAANKDEDSDNETH
As to B14, in [18], the MAPPIT interaction score is -0.137.

(Values after the supplement of paper PMC10105736.)
